Laboratory results: PubChem BioAssay (NCATS)
Records with an inconclusive call do not appear. The source made the active and inactive calls. Calls follow the shape of the dose curve; as a rule, active = well fitted curve in the direction sought with a large enough effect; inconclusive = small, poorly fitted or top-dose-only effect, or another doubt; inactive = no such curve, though single readings can be large; an effect the other way counts as inactive or inconclusive. Positions of bridges follow the written chain, without caps; N, C: chain ends. Non-standard residues stand in square brackets, D forms with d. Residues, ends and D or L forms follow the SMILES beside them. ξ: configuration not given here. *: point of attachment. Octanoyl(6-Me) = CCC(C)CCCCC(=O)*; ξThr(3R) = C[C@@H](O)C(N)C(=O)O; dDab = NCC[C@@H](N)C(=O)O; Dab = NCC[C@H](N)C(=O)O

Columns and labels:
HEK293T [1] = experiment: qHTS assay to identify novel small-molecules to repurpose for Merkel cell carcinoma treatment (AID 1296009); conditions: MCC and control cell lines, CellTiter-Glo viability, 72 h; series mostly up to 44.8 µM; also: nearly all actives have a fitted effect of over 60% in size; also: potency is read from the fitted curve at half-maximal effect
Method in brief: (§1)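 Cells were incubated with compound for 72 hr at 37 degree celsius before CellTiter-Glo addition. Luminescence was normalized with no-cell wells as full cytotoxicity and DMSO as baseline.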

MCC-13 = experiment: as above; conditions: MCC and control cell lines, CellTiter-Glo viability, 72 h; series mostly up to 46 µM
Method in brief: as §1

MCC-26 = experiment: as above; conditions: MCC and control cell lines, CellTiter-Glo viability, 72 h; series mostly up to 46 µM
Method in brief: as §1

MKL-1 = experiment: as above; conditions: MCC and control cell lines, CellTiter-Glo viability, 72 h; series mostly up to 46 µM
Method in brief: as §1

MKL-2 = experiment: as above; conditions: MCC and control cell lines, CellTiter-Glo viability, 72 h; series mostly up to 46 µM
Method in brief: as §1

UISO = experiment: as above; conditions: MCC and control cell lines, CellTiter-Glo viability, 72 h; series mostly up to 46 µM
Method in brief: as §1

WaGa = experiment: as above; conditions: MCC and control cell lines, CellTiter-Glo viability, 72 h; series mostly up to 46 µM
Method in brief: as §1

C33A = experiment: Primary qHTS to identify gynecologic anti-cancer compounds using libraries of approved drugs and bioactive compounds (AID 1345084); conditions: Gynecologic cancer cell panel viability, ATPlite luminescence, 48 h; series mostly up to 57.5 µM; also: nearly all actives have a fitted effect of over 55% in size; also: potency is read from the fitted curve at half-maximal effect
Method in brief: (§2)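 48 h compound exposure at 37 C, 5% CO2; five-point qHTS. ATPlite luminescence readout of cell ATP.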

CASKI = experiment: as above; conditions: Gynecologic cancer cell panel viability, ATPlite luminescence, 48 h; series mostly up to 57.5 µM
Method in brief: as §2

Es-2 = experiment: as above; conditions: Gynecologic cancer cell panel viability, ATPlite luminescence, 48 h; series mostly up to 57.5 µM
Method in brief: as §2

Hek293T [2] = experiment: as above; conditions: Gynecologic cancer cell panel viability, ATPlite luminescence, 48 h, control line for the selectivity index; series mostly up to 57.5 µM
Method in brief: as §2

JEG-3 = experiment: as above; conditions: Gynecologic cancer cell panel viability, ATPlite luminescence, 48 h; series mostly up to 57.5 µM
Method in brief: as §2

OV90 = experiment: as above; conditions: Gynecologic cancer cell panel viability, ATPlite luminescence, 48 h; series mostly up to 57.5 µM
Method in brief: as §2

PA-1 = experiment: as above; conditions: Gynecologic cancer cell panel viability, ATPlite luminescence, 48 h; series mostly up to 57.5 µM
Method in brief: as §2

Tov-21-G = experiment: as above; conditions: Gynecologic cancer cell panel viability, ATPlite luminescence, 48 h; series mostly up to 57.5 µM
Method in brief: as §2

Tov112D = experiment: as above; conditions: Gynecologic cancer cell panel viability, ATPlite luminescence, 48 h; series mostly up to 57.5 µM
Method in brief: as §2

NIH3T3 = experiment: qHTS assay to identify novel small-molecules to repurpose for Merkel cell carcinoma treatment (AID 1296009); conditions: MCC and control cell lines, CellTiter-Glo viability, 72 h; at 44.8 µM (top of the series) unless noted; also: nearly all actives have a fitted effect of over 60% in size; also: potency is read from the fitted curve at half-maximal effect
Method in brief: as §1

HeLa = experiment: Primary qHTS to identify gynecologic anti-cancer compounds using libraries of approved drugs and bioactive compounds (AID 1345084); conditions: Gynecologic cancer cell panel viability, ATPlite luminescence, 48 h; series mostly up to 57.5 µM; also: nearly all actives have a fitted effect of over 55% in size; also: potency is read from the fitted curve at half-maximal effect
Method in brief: as §2

SKOV3 = experiment: as above; conditions: Gynecologic cancer cell panel viability, ATPlite luminescence, 48 h; series mostly up to 57.5 µM
Method in brief: as §2

[3] = Drug repurposing screens with cells derived from glioblastoma tumor samples (AID 1345199); conditions: GBM patient neurospheres viability, ATP luminescence, 48 h; Potency: tumour line A; series mostly up to 46.1 µM; also: nearly all actives have a fitted effect of over 40% in size
Method in brief: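 Four patient lines of CD133+ GBM neurospheres were screened at several concentrations; hits were retested in those lines plus three slower-growing GBM lines, using 48-hour treatment and ATP-based viability.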

Measured: Potency

COC(=O)C=CC(=O)OC
inactive: HEK293T [1] | MCC-13 | MCC-26 | MKL-1 | MKL-2 | UISO

CN1C(C(=O)Nc2ccccn2)=C(O)c2sc(Cl)cc2S1(=O)=O
inactive: HEK293T [1] | MCC-13 | MKL-1 | UISO | WaGa

Cc1cncc2cccc(S(=O)(=O)N3CCCN(C(=O)CN)C[C@@H]3C)c12
not listed: MCC-13 | MKL-1 | WaGa | NIH3T3 | HeLa | SKOV3 | [3]
inactive: all other assays above

CC(Oc1ccc(O)cc1)(P(=O)(O)O)P(=O)(O)O
inactive: HEK293T [1] | MCC-13 | MKL-1 | MKL-2 | UISO | WaGa

Cc1nc(NC(=O)N2CCC[C@@H]2C(N)=O)sc1-c1ccnc(C(C)(C)C(F)(F)F)c1
inactive: MCC-13 | MCC-26 | MKL-1

O=c1c(O)c(-c2ccc(O)c(O)c2)oc2cc(O)ccc12
inactive: MCC-13 | MCC-26 | MKL-1 | MKL-2

CCC(C)CCCCC(=O)N[C@@H](CCN)C(=O)NC(C(=O)N[C@H](CCN)C(=O)N[C@@H]1CCNC(=O)C([C@@H](C)O)NC(=O)[C@@H](CCN)NC(=O)[C@@H](CCN)NC(=O)[C@@H](CC(C)C)NC(=O)[C@H](Cc2ccccc2)NC(=O)[C@H](CCN)NC1=O)[C@@H](C)O (stereo partly drawn) ({Octanoyl(6-Me)}-[Dab][ξThr(3R)][dDab][dDab][Dab]F[dL][dDab][dDab][ξThr(3R)]; lactam 4-C)
inactive: HEK293T [1] | MCC-13 | MCC-26 | MKL-1 | MKL-2 | NIH3T3 | UISO | WaGa

O=C(CN1C(=O)C2(CCCC2)NC[C@H]1c1cc(F)cc(F)c1)Nc1ccc2c(c1)C[C@@]1(C2)C(=O)Nc2ncccc21
inactive: HEK293T [1] | MCC-13 | MCC-26 | MKL-1 | MKL-2 | UISO | WaGa

O=S(=O)(O)CCSSCCS(=O)(=O)O
inactive: HEK293T [1] | MCC-13 | MCC-26 | MKL-1 | MKL-2 | UISO | WaGa

CC1(C)O[C@@H]2C[C@H]3[C@@H]4CCC5=CC(=O)C=C[C@]5(C)[C@@H]4[C@@H](O)C[C@]3(C)[C@]2(C(=O)CO)O1
not listed: MCC-26 | NIH3T3 | [3]
inactive: all other assays above

O=C(O)CCCCCC(=O)NN=C1CCCC1
inactive: HEK293T [1] | MCC-13 | MCC-26 | MKL-1 | MKL-2 | UISO | WaGa

COc1cc(CCc2cc(NC(=O)c3ccc(N4C[C@@H](C)N[C@@H](C)C4)cc3)n[nH]2)cc(OC)c1
active: HEK293T [1] 14.6 µM | UISO 23.5 µM | HeLa 25.1 µM | PA-1 20 µM
inactive: MCC-13 | MKL-2 | WaGa | Hek293T [2] | JEG-3

CC1(C)CC(O)CC(C)(C)N1[O]
inactive: HEK293T [1] | MCC-13 | MCC-26 | MKL-1 | MKL-2 | UISO | WaGa

Cc1cc(O)c2c(c1)C(=O)c1cccc(O)c1C2=O
inactive: HEK293T [1] | MCC-13 | MCC-26 | MKL-1 | MKL-2 | UISO | WaGa

C[C@H]1C[C@H]2[C@@H]3CCC4=CC(=O)C=C[C@]4(C)[C@@H]3C(=O)C[C@]2(C)[C@@]1(O)C(=O)CO
inactive: MCC-13 | MCC-26 | MKL-1 | MKL-2 | NIH3T3 | UISO | WaGa | [3]

C[C@H]1O[C@H](O[C@H]2[C@H](O)[C@@H](O)[C@@H](O[C@H]3[C@H](O)[C@@H](O)C(O)O[C@H]3CO)O[C@H]2CO)[C@H](O)[C@@H](O)[C@H]1N[C@H]1C=C(CO)[C@@H](O)[C@H](O)[C@@H]1O (some centres undefined)
inactive: MCC-13 | MCC-26 | MKL-1 | MKL-2 | UISO | WaGa

CCOC(=O)[C@H](CCc1ccccc1)N[C@@H](C)C(=O)N1[C@@H](C(=O)O)C[C@H]2CCC[C@@H]21
inactive: MCC-13 | MCC-26 | MKL-1 | UISO
active: MKL-2 14.8 µM

COc1cc([C@@H]2c3cc4c(cc3[C@@H](O[C@@H]3O[C@@H]5CO[C@@H](c6cccs6)O[C@@H]5[C@H](O)[C@@H]3O)[C@H]3COC(=O)[C@H]23)OCO4)cc(OC)c1O
active: MCC-13 1.66 µM | MCC-26 2.35 µM | MKL-1 0.235 µM | MKL-2 0.118 µM | UISO 1.87 µM

NC(=O)c1cccc(-c2cccc(OC(=O)NC3CCCCC3)c2)c1
inactive: MCC-13 | MCC-26 | MKL-1 | MKL-2 | NIH3T3 | UISO | WaGa

Nc1nc2c(c(=O)[nH]1)N(C=O)[C@H](CNc1ccc(C(=O)N[C@@H](CCC(=O)O)C(=O)O)cc1)CN2
inactive: MCC-13 | MCC-26 | MKL-1 | MKL-2 | NIH3T3 | UISO | WaGa

C[C@@H](Oc1ccc2[nH]nc(C=Cc3cnn(CCO)c3)c2c1)c1c(Cl)cncc1Cl
inactive: MKL-2
active: MCC-13 26.4 µM | MCC-26 16.6 µM | MKL-1 7.43 µM | UISO 20.9 µM
